Data on 28 molecules can be found in PubChem BioAssay AID2563 (Broad Institute, 2010).

Hit rate of the full screen: of about 290,000 compounds, about 800 (0.28%) were called active.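 Rule for the calls: active = fall in fluorescence gain of 50% or more versus controls, with final raw signal at or below 3038400; inconclusive = same 50% fall but final raw signal above 3038400; inactive = fall in fluorescence gain under 50%.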 The full list was thinned out, with actives kept by preference.

Sequence of CAAX prenyl protease 2 (Saccharomyces cerevisiae (strain ATCC 204508 / S288c)) (Q03530 whole entry, looked up): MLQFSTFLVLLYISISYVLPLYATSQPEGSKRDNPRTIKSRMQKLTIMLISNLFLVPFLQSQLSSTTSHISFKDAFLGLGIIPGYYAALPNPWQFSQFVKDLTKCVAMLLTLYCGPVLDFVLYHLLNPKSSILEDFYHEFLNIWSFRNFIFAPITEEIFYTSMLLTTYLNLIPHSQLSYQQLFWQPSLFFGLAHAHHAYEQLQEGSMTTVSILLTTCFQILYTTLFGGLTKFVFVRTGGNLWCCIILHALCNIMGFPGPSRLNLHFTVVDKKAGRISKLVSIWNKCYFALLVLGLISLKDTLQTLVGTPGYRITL

The assay addresses CAAX prenyl protease 2 (Saccharomyces cerevisiae (strain ATCC 204508 / S288c)) (UniProt Q03530). In words: yeast Rce1p protease inhibitors, primary screen, biochemical, fluorescence, cell-free homogeneous (AID 2563). Conditions: yeast membranes, quenched prenylated peptide cleavage fluorescence.
Turning to `CC(C)CN(C(=O)COC(=O)c1ccc2ccccc2c1)c1c(N)n(Cc2ccccc2)c(=O)[nH]c1=O`, the molecule was classed as inactive. For `COc1ccc(NS(=O)(=O)c2ccc(C)c(C(=O)NCC(c3cccs3)N3CCOCC3)c2)cc1` (stereo not drawn) the value was “inactive”.

Consider `CN(C)c1ccc(C2Nc3ccccc3C(=O)N2NS(=O)(=O)c2ccccc2)cc1` (stereo not drawn), for which the molecule was called inactive. The value for `CCOC(=O)NN1C(=O)c2ccccc2NC1c1cccc(O)c1` (stereo not drawn) was “inactive”; that for `CC(=O)NN1C(=O)c2ccccc2NC1c1ccccc1` (stereo not drawn) was “active”; that for `COCCn1c(SC(C)C(=O)NC2CC2)nnc1-c1cccc(C)c1` (stereo not drawn) was “inactive”. Consider `CC(C)(C)S(=O)(=O)c1ccccc1-c1noc(-c2ccccc2)c1C(N)=O`, for which the call was inactive. Regarding `CCn1c(SC(C)C(=O)Nc2ccc(N3CCOCC3)cc2)nnc1-c1ccco1` (stereo not drawn), the outcome was inactive. For `Cc1ccc(C(=O)N/N=C/c2cccc3ccccc23)cn1` the value was “inactive”; for `CCCCCN(C(=O)CCC(=O)OCC(=O)NC1CCC(C)CC1)c1c(N)n(CCCC)c(=O)[nH]c1=O` (stereo not drawn), “inactive”. The value for `COc1ccc(C)cc1S(=O)(=O)Nc1cc2c3c(c1)CCC(=O)N3CCC2` was “inactive”. For `CCCc1cc(=O)[nH]c(SCC(=O)c2c(N)n(CC(C)C)c(=O)n(C)c2=O)n1` the value was “inactive”; for `O=C(CN1C(=O)NC2(CCCC2)C1=O)OCCOc1ccc(F)cc1`, “inactive”. `CCN1CCN(c2ccc(S(=O)(=O)N3CCCCC3)cc2NC(=O)c2cccc(NC(C)=O)c2)CC1`: the molecule was called inactive. For `Cc1onc(-c2ccccc2Cl)c1C(=O)N(Cc1ccc(N(C)C)cc1)C(C)C` the value was “inactive”; for `CCc1noc(C)c1C(=O)Nc1nc2ccc(OC)cc2s1`, “inactive”.

Regarding `COC(C[C@H](O)CC(=O)[C@@H](C)OCc1ccccc1)OC`, the molecule was classed as inactive. Take `COC(C[C@@H](O)C[C@H](O)[C@H](C)OCc1ccccc1)OC`: the molecule was called active. `COC(C[C@@H](O)C[C@@H](O)[C@H](C)OCc1ccccc1)OC`: the outcome was inactive.

Take `Cc1ccc2nnn(Cc3cccc(C(C)(C)C)c3O)c2c1`: the outcome was inactive.

Regarding `Cc1ccc2nc(NC(=O)CSc3nc(=O)n(CCCN(C)C)c4c3CCC4)sc2c1`, the result was inactive.

In the case of `O=C(NCC(=O)N1CCCC(C(F)(F)F)C1)c1ccccc1F` (stereo not drawn), the call was inactive.

In the case of `Cc1nc(N2CCN(c3ccccn3)CC2)c2c(C)c(C(=O)Nc3ccc(F)c(Cl)c3)sc2n1`, the result was inactive.

Consider `Cc1nc(N2CCOCC2)c2c(C)c(C(=O)Nc3ccc(C(F)(F)F)cc3)sc2n1`, for which the result was active.

As to `Cc1nc(N2CCN(c3ccccn3)CC2)c2c(C)c(C(=O)Nc3ccc(F)cc3)sc2n1`, the molecule was called inactive.

For the molecule `Cc1c(C)n2c(SCC(=O)N3CCCC3)nnc2[nH]c1=O`, the molecule was called inactive. `Cc1cc(/C=N/n2cnnc2)c(C)n1-c1ccc2ncccc2c1`: the molecule was called inactive. For `Cc1nn(C)cc1C(=O)c1ccccc1` the value was “inactive”.
